This is a sample that favours compounds with a hit; in the whole collection about 1.8% have one here.
LAP4-GFP MLPCN: yeast TOR pathway LAP4-GFP modulation | S. cerevisiae LAP4-GFP multiplex, flow cytometry GFP, 3 h; median GFP as percent of DMSO wells | GFP response vs DMSO, % at 10 µM | hit rate 0.34% among 320,000 | AID 2023;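 active = GFP response vs DMSO above a set limit, about the screen mean plus 3 SD, cut at about 150% in these data; inconclusive = under 70 cell events counted for the yeast strain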
Myeloid diff MLP: promotes myeloid progenitor differentiation; ER-HoxA9 myeloid progenitors, lysozyme-GFP differentiation, flow cytometry; calls only at 10 µM; hit rate 1% among 360,000;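 active = normalized GFP-positive differentiation at or above the plate's own cutoff, the solvent-only control mean plus 3 SD; inconclusive = no clear call, values can overlap the other calls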;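 note: cells exposed to compound for four days before flow analysis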
RPL19A TOR yeast: modulators of TOR pathway RPL19A-GFP in S. cerevisiae; percent response vs DMSO, % at 10 µM; S. cerevisiae RPL19A-GFP strain, flow cytometry, 3 h; stronger effect = lower value; AID 2025; hit rate 0.3% among 330,000;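 active = percent response vs DMSO below 50%; inconclusive = fewer than 70 events counted for the yeast strain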;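 note: median channel GFP fluorescence of the barcoded RPL19A-GFP strain; ratio of sample median GFP to plate DMSO average so 100% = DMSO; lower means less RPL19A-GFP as with rapamycin TOR inhibition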
AGP1-GFP MLPCN: modulators of TOR pathway AGP1-GFP in S. cerevisiae; S. cerevisiae AGP1-GFP multiplex flow cytometry, 3 h; GFP as percent of DMSO wells; GFP response vs DMSO, % at 10 µM; hit rate 0.02% among 320,000; AID 2066;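 active = GFP response relative to DMSO above a set limit, near screen average plus 3 SD, cut at about 150% in these data; inconclusive = fewer than 70 cells counted for the yeast strain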;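 note: median GFP channel fluorescence of the gated AGP1 strain per well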
MEP2 TOR yeast: modulators of TOR pathway MEP2-GFP in S. cerevisiae | S. cerevisiae MEP2-GFP strain, flow cytometry GFP, 3 h; 100% = DMSO control level | GFP response vs DMSO, % at 10 µM | hit rate 0.51% among 330,000 | AID 2016;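 active = GFP response versus DMSO above a set limit, roughly screen mean plus 3 SD, cut at about 180% in these data; inconclusive = fewer than 70 cells counted for a yeast strain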;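 note: median GFP fluorescence of the barcode-gated MEP2-GFP cells per well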
CIT2 TOR yeast: yeast TOR pathway CIT2-GFP modulation; S. cerevisiae CIT2-GFP strain, flow cytometry, 3 h; 100 means same as DMSO wells; GFP response vs DMSO, % at 10 µM; hit rate 0.065% among 320,000;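 active = GFP response relative to DMSO above a set limit, near the screen mean plus 3 SD, cut at about 150% in these data; inconclusive = Fewer than 70 cells measured for a yeast strain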;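 note: ratio of well median GFP fluorescence to mean of DMSO wells on the plate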
The depositor's hits bear a star; i = inactive; ? = inconclusive; . = not tested or not shown; + = active, no number; [ ] = dose if it differs, or a comment.

SMILES | LAP4-GFP MLPCN | Myeloid diff MLP | RPL19A TOR yeast | AGP1-GFP MLPCN | MEP2 TOR yeast | CIT2 TOR yeast
COc1ccc(C2NCCc3c2[nH]c2ccccc32)cc1CN1CCc2cc(OC)c(OC)cc2C1C (configuration not stated) | . | i | . | . | . | .
CC(c1ccccc1)n1c(-c2ccccc2F)n[nH]c1=S (configuration not stated) | 82 | i | 102 | 100 | 96 | 101
COc1ccc(CCN2C(=O)C3C4C=CC(C3C2=O)C2C(=O)N(CCc3ccc(OC)c(OC)c3)C(=O)C42)cc1OC (configuration not stated) | 99 | i | 88 | 95 | 92 | 96
Cc1ccc(/C=C2/NC(=O)[C@H](C)NC2=O)cc1 | 105 | i | 90 | 102 | 92 | 105
O=C(NC1C2CC3CC(C2)CC1C3)c1ccc2c(c1)OCO2 (configuration not stated) | 99 | i | 100 | 97 | 96 | 91
CC(C)n1cc(-c2nc(C(=O)NN)cs2)c(=O)n(Cc2ccccc2)c1=O | 111 | + | 102 | 111 | 107 | 104
COc1cc(/C=C(\C#N)c2nc3ccccc3s2)ccc1OCC(=O)Nc1ccccc1 | 95 | + | 90 | 88 | 94 | 87
Cc1cc(NC(=O)CS(=O)(=O)c2cn(Cc3ccccc3Cl)c3ccccc23)no1 | 107 | + | 94 | 97 | 99 | 98
O=c1oc(-c2cccc(Cl)c2)nc2c1cnn2-c1ccccc1 | 101 | i | 57 | 23 | 208*[may fluoresce violet] | ?
COc1cccc(/C=C2\C(=O)C(=O)c3ccccc32)c1 | 125 | + | 97 | 103 | 102 | 99
CN1/C(=C\C=N\NC(=O)c2cccnc2)C(C)(C)c2ccccc21 | 104 | i | 96 | 99 | 95 | 97
Cc1ccc(NC(=O)C2C3C=CC4(O3)C2C(=O)N(CCCN2CCCCC2)C4C(=O)NC2CCCCC2)cc1C (configuration not stated) | 97 | i | 95 | 100 | 81 | 92
NC(=O)CC(NC(=O)Cc1cccc2ccccc12)c1ccc(NCc2ccc(F)c(F)c2)c([N+](=O)[O-])c1 (configuration not stated) | 107 | i | 107 | 90 | 99 | 83
CCOC(=O)N1CCN(S(=O)(=O)N2CCCC(C(=O)NCc3cc(OC)ccc3OC)C2)CC1 (configuration not stated) | . | i | . | . | . | .
NS(=O)(=O)c1ccc(N2CCOCC2)c(C(=O)NCc2cccs2)c1 | 96 | i | 102 | 103 | 108 | 107
COc1ccc(/C=C2\Sc3ccc(C(=O)N4CCc5ccccc5C4)cc3N(C)C2=O)cc1 | 126 | . | 101 | 92 | 218* | 99
CC(C)NC(=O)COc1ccc(S(=O)(=O)N(C)Cc2ccccc2)cc1 | 92 | i | 71 | 18 | 408*[may fluoresce violet] | ?
O=C(C[n+]1cc(Br)cc2ccccc21)c1ccc(Cl)cc1 | 66 | i | 24*[may fluoresce violet] | ? | 454*[may fluoresce violet] | ?
CC(=O)N1N=C(c2ccc(Br)cc2)OC12CCCC2 | 105 | i | 94 | 103 | 96 | 90
c1ccc(N2CCN(Cc3nc4ccccc4[nH]3)CC2)nc1 | 94 | + | 109 | 104 | 104 | 105
CCc1ccc(CN(C)C(=O)c2ccc3c(c2)OCCO3)cc1 | 72 | + | 92 | 82 | 88 | 88
CC(C)Cc1nc2sc3c(SCC(N)=O)ncnc3c2c2c1CCC2 | 106 | i | 101 | 107 | 100 | 89
O=C(NCCc1ccccc1)C1CCC(Cn2c(=O)c3ccccc3n(Cc3cccc(F)c3)c2=O)CC1 (configuration not stated) | 95 | i | 102 | 94 | 107 | 97
Cc1ccc(C(=O)O)cc1N1C(=O)c2cccc3c([N+](=O)[O-])ccc(c23)C1=O | 108 | . | 109 | 92 | 157 | 141
CCN(CC)C(=O)Cn1c(=O)c2ccccc2n2c(=S)sc(-c3cccc(C)c3)c12 | 100 | + | 106 | 106 | 99 | 105
SMILES | LAP4-GFP MLPCN | Myeloid diff MLP | RPL19A TOR yeast | AGP1-GFP MLPCN | MEP2 TOR yeast | CIT2 TOR yeast
CCCCCCSc1ccc([C@@H]2[C@H]3C(=O)N(C)C(=O)[C@H]3[C@]3(C(=O)OC)CCCCN23)cc1OC | 128 | + | 114 | 99 | 102 | 117
Cc1cc(C(=O)NNC(=S)NC(C)c2ccccc2)c2ccccc2n1 (configuration not stated) | 93 | i | 92 | 100 | 90 | 93
c1ccc2c(-c3[nH]ncc3CNCCCn3ncc4ccccc43)cccc2c1 | 106 | i | 100 | 105 | 102 | 106
O=C(O)CCNS(=O)(=O)c1cccc(Br)c1 | 99 | i | 102 | 102 | 103 | 110
CCc1cc(=O)oc2cc(C)cc(OCC(=O)NCC3CCC(C(=O)O)CC3)c12 (configuration not stated) | 95 | i | 94 | 98 | 88 | 99
COc1ccc(-c2nc3n(c(=O)c2C#N)CCCS3)cc1 | 100 | i | 98 | 94 | 103 | 103
CCOc1ccc(NC(C)=O)cc1N | 109 | i | 98 | 103 | 95 | 85
COc1ccc2cc(-c3ccccc3)c(=O)oc2c1 | 125 | i | 100 | 96 | 97 | 90
O=c1c2c(-c3cccs3)csc2ncn1/N=C/c1ccccn1 | 156* | i | 82 | 100 | 91 | 83
O=c1c2ccccc2nc(-c2ccccc2)n1CCN1CCOCC1 | 163* | i | 93 | 128 | 134 | 105
Oc1c(Br)cc(Br)cc1C=NCc1ccc(F)cc1 | 139 | i | 101 | 93 | 101 | 99
Cn1nc(-c2ccccc2)c(CSc2ccccc2Cl)c1Cl | 116 | + | 110 | 114 | 114 | 119
Cc1ccc(SCC(=O)NC2CCS(=O)(=O)C2)cc1 (configuration not stated) | 105 | i | 99 | 102 | 103 | 95
CCOc1ccc(-c2nnc(NC(=O)c3ccc(OCC(C)C)c(OC)c3)o2)cc1 | 103 | i | 98 | . | 97 | 101
Cc1nn(Cc2ccc([N+](=O)[O-])cc2)c(=O)n1N(C)c1ncc(C(F)(F)F)cc1Cl | 90 | i | 94 | 91 | 94 | 88
O=S(=O)(c1ccc(Cl)nc1)N1CCCc2ccccc21 | 71 | i | 53 | ? | 207*[may fluoresce violet] | ?
Oc1ccccc1OCc1nc2ccccc2s1 | 111 | i | 57 | ? | 179*[may fluoresce violet] | ?
Cc1nn(Cc2ccc(Cl)cc2)c(=O)n1N(C)c1ncc(C(F)(F)F)cc1Cl | 116 | i | 88 | . | 207* | 96
NC(=O)CC(NC(=O)Cc1ccc(Br)cc1)c1ccc(NCCN2CCCCC2)c([N+](=O)[O-])c1 (configuration not stated) | 93 | i | 95 | 102 | 94 | 94
COc1ccc(N=Cc2nc(-c3ccco3)oc2O)cc1 | 120 | i | 92 | 87 | 97 | 87
COc1ccc(-c2cc(C)no2)cc1S(=O)(=O)N(C)Cc1ccco1 | 99 | i | 100 | 101 | 109 | 100
CN(C)S(=O)(=O)c1ccc(N=Cc2c(C(F)(F)F)[nH]n(C)c2=O)cc1 | 92 | + | 107 | 104 | 106 | 106

From PubChem
